Results reported in PubChem BioAssay (NCI).
This is part of a sample that, as a whole, favours compounds with a hit. Of some 83,000 tested, about 20% had one in any assay.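 Assay: single dose, 48 h. Readout: percent growth (0 = no net growth; negative = cell death). Active: <10.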 The source made the active and inactive calls.

Test system: NCI-H226 lung
Experiment: NCI-60 one-dose screen, 48 h (100 = growth as untreated, 0 = no growth, -100 = all killed)
Conditions: 10 µM unless noted

Row | SMILES | growth
1 | Nc1c(C(=O)Nc2c(Cl)cccc2Cl)sc2nc3c(cc12)CCCC3 | 91.4% (inactive)
2 | COc1cc2ncnc(Nc3ccc(OCc4cccc(F)c4)c(Cl)c3)c2cc1NC(=O)C1CCCC1 | 76% (inactive)
3 | O=C(N/N=C/c1ccccc1SSc1ccccc1/C=N/NC(=O)c1ccccc1)c1ccccc1 | 44.8% (inactive)
4 | C[C@@H]1CCCCCCCCC[C@H](O)C(=O)C[C@@H](SC[C@@H](O)C(=O)O)C(=O)O1 | 102% (inactive)
5 | C=C(C)[C@@H]1CC[C@]2(C)[C@H](CC=C3[C@@H]4CC(C)(C)CC[C@]4(C(=O)OC)CC[C@]32C)[C@@]1(C)CC/C(N)=N/O | 2.13% (active)
6 | C=C(C)[C@@H]1CC[C@]2(C)[C@H](CC=C3[C@@H]4CC(C)(C)CC[C@]4(C=O)CC[C@]32C)[C@@]1(C)CCCN | 85.5% (inactive)
7 | Cc1ccc(/C=C(\C#N)c2cc3ccccc3n2C)cc1 | 57.6% (inactive)
8 | N=C(N)c1ccc(S(N)(=O)=O)cc1 | 101% (inactive)
9 | COc1ccc(-c2cc(=O)oc3ccc(Cl)cc23)cc1F | 49.1% (inactive)
10 | CCSc1sc(-c2ccc(C)cc2)nc1[P+](c1ccccc1)(c1ccccc1)c1ccccc1 | -4.39% (active)
11 | COC(=O)[C@]12CC[C@@H](C)[C@H](C)[C@@H]1C1=CC(=O)[C@@H]3[C@@]4(C)C[C@@H](O)[C@H](O)[C@@]5(C)COC(=C45)C[C@@]3(C)[C@]1(C)CC2 | 81.6% (inactive)
12 | O=S(=O)(NCCNc1cc(-c2cn(-c3ccccc3)nc2-c2cccc(O)c2)ccn1)c1ccc(Br)cc1 | 45% (inactive)
13 | Brc1ccc2[nH]cc(-c3nc(-c4c[nH]c5ncccc45)cs3)c2c1 | 62.4% (inactive)
14 | Cc1ccc(-c2ccc(Nc3ccccc3)nn2)cc1S(N)(=O)=O | 99.2% (inactive)
15 | Cn1c2c(Cl)c(Cl)ccc2c2c(C#N)c[nH]c(=O)c21 | 94.5% (inactive)
16 | C/C(=N/NC(N)=S)C(=O)O | 90.1% (inactive)
17 | CCCCC[C@H]1C/C=C2/C(=O)C=C[C@@H]2C/C=C\CCCC(=O)O[C@@H](CCCCC)C/C=C2/C(=O)C=C[C@@H]2C/C=C\CCCC(=O)O1 | -61.2% (active)
18 | C#CCn1c(C)cc(C)c(C#N)c1=O | 114% (inactive)
19 | N#CC1C(=N)Cc2ccccc2-c2ccccc21 (stereo unspecified) | 77.8% (inactive)

Row | SMILES | growth
20 | Cc1cc(N2CCCCC2)nc(N(CCNc2ccnc3cc(Cl)ccc23)Cc2ccco2)n1 | 80.1% (inactive)
21 | C[C@@H](C(=O)O)c1ccc2c3cc(Cl)ccc3n(Cc3cc(=O)oc4ccc(Cl)cc34)c2c1 | 103% (inactive)
22 | C=C1C(=O)O[C@H]2[C@H]1CC/C(COC(=O)NCc1cc3ccccc3[nH]1)=C\CC[C@@]1(C)O[C@@H]21 | 64.5% (inactive)
23 | CCOC(=O)N1CCN(CCCCOc2ccc(C(C)(C)CC)cc2)CC1 | 88.5% (inactive)
24 | OCC(CO)(CCl)CCl | 101% (inactive)
25 | COc1ccc(-c2cc(/C=C/C(=O)c3ccc(N)cc3)[nH]n2)cc1 | 24.5% (inactive)
26 | CC(C)(C)c1nc(-c2ccc(O)c(O)c2)cs1 | 93.7% (inactive)
27 | Brc1ccc(Cn2nnnc2-c2ccn(-c3ccccc3)n2)cc1 | 62.8% (inactive)
28 | COC(=O)C(Cc1ccccc1)n1cc(COc2nc(Cl)nc(Nc3ccc(Cl)cc3)n2)nn1 (stereo unspecified) | 99.8% (inactive)
29 | COc1cccc(-c2nn(-c3ccccc3)cc2-c2ccnc(NCCNS(=O)(=O)c3ccccc3)c2)c1 | 41.2% (inactive)
30 | Nc1c(C(=O)Nc2cccc3ccccc23)sc2nc3c(cc12)CCCC3 | 63.1% (inactive)
31 | Cn1cc(-c2csc(-c3cn(CCN)c4ccc(F)cc34)n2)c2cccnc21 | 80.2% (inactive)
32 | COc1ccc(NC(=S)N/N=C/c2ccccc2SSCCC(=O)OC[C@H]2O[C@H](O)[C@H](O)[C@@H](O)[C@@H]2O)cc1 | 88.2% (inactive)
33 | c1ccc(-c2nc(Nc3ccc(-c4nc5ccccc5[nH]4)cc3)nc(N3CCOCC3)n2)cc1 | -19.3% (active)
34 | COc1cnc2c(c1)C(=O)c1c-2n(CCCNC2=NCCS2)c(=O)c2cc([N+](=O)[O-])ccc12 | 8.43% (active)
35 | OCCNc1nc(Nc2ccc(Cl)c(Cl)c2)nc2ccccc12 | 61.7% (inactive)
36 | Oc1ccc(CCC2CCCC(CCc3ccc(OCCF)cc3)N2)cc1 (stereo unspecified) | 99.3% (inactive)
37 | Cc1ccsc1-c1ccc2c(c1)COC2(CCCN(C)C)c1ccc(F)cc1 (stereo unspecified) | 93% (inactive)
38 | COc1ccc(NC(=O)c2ccoc2COc2ccccc2)cc1 | 98.8% (inactive)

Test system: NCI-H322M lung
Experiment: as above
Conditions: 10 µM unless noted

Row | SMILES | growth
39 | Nc1c(C(=O)Nc2c(Cl)cccc2Cl)sc2nc3c(cc12)CCCC3 | 94% (inactive)
40 | COc1cc2ncnc(Nc3ccc(OCc4cccc(F)c4)c(Cl)c3)c2cc1NC(=O)C1CCCC1 | 34.4% (inactive)
41 | O=C(N/N=C/c1ccccc1SSc1ccccc1/C=N/NC(=O)c1ccccc1)c1ccccc1 | 46.5% (inactive)
42 | C[C@@H]1CCCCCCCCC[C@H](O)C(=O)C[C@@H](SC[C@@H](O)C(=O)O)C(=O)O1 | 116% (inactive)
43 | C=C(C)[C@@H]1CC[C@]2(C)[C@H](CC=C3[C@@H]4CC(C)(C)CC[C@]4(C(=O)OC)CC[C@]32C)[C@@]1(C)CC/C(N)=N/O | 85.6% (inactive)
44 | C=C(C)[C@@H]1CC[C@]2(C)[C@H](CC=C3[C@@H]4CC(C)(C)CC[C@]4(C=O)CC[C@]32C)[C@@]1(C)CCCN | 86.5% (inactive)
45 | Cc1ccc(/C=C(\C#N)c2cc3ccccc3n2C)cc1 | 58.7% (inactive)
46 | N=C(N)c1ccc(S(N)(=O)=O)cc1 | 96.2% (inactive)
47 | COc1ccc(-c2cc(=O)oc3ccc(Cl)cc23)cc1F | 46.9% (inactive)
48 | CCSc1sc(-c2ccc(C)cc2)nc1[P+](c1ccccc1)(c1ccccc1)c1ccccc1 | -16.7% (active)
49 | COC(=O)[C@]12CC[C@@H](C)[C@H](C)[C@@H]1C1=CC(=O)[C@@H]3[C@@]4(C)C[C@@H](O)[C@H](O)[C@@]5(C)COC(=C45)C[C@@]3(C)[C@]1(C)CC2 | 88.4% (inactive)
50 | O=S(=O)(NCCNc1cc(-c2cn(-c3ccccc3)nc2-c2cccc(O)c2)ccn1)c1ccc(Br)cc1 | 50.8% (inactive)
51 | Brc1ccc2[nH]cc(-c3nc(-c4c[nH]c5ncccc45)cs3)c2c1 | 42% (inactive)
52 | Cc1ccc(-c2ccc(Nc3ccccc3)nn2)cc1S(N)(=O)=O | 108% (inactive)
53 | Cn1c2c(Cl)c(Cl)ccc2c2c(C#N)c[nH]c(=O)c21 | 129% (inactive)
54 | C/C(=N/NC(N)=S)C(=O)O | 103% (inactive)
55 | CCCCC[C@H]1C/C=C2/C(=O)C=C[C@@H]2C/C=C\CCCC(=O)O[C@@H](CCCCC)C/C=C2/C(=O)C=C[C@@H]2C/C=C\CCCC(=O)O1 | -85.7% (active)
56 | C#CCn1c(C)cc(C)c(C#N)c1=O | 103% (inactive)
57 | N#CC1C(=N)Cc2ccccc2-c2ccccc21 (stereo unspecified) | 78.5% (inactive)

Row | SMILES | growth
58 | Cc1cc(N2CCCCC2)nc(N(CCNc2ccnc3cc(Cl)ccc23)Cc2ccco2)n1 | 68.9% (inactive)
59 | C[C@@H](C(=O)O)c1ccc2c3cc(Cl)ccc3n(Cc3cc(=O)oc4ccc(Cl)cc34)c2c1 | 86.3% (inactive)
60 | C=C1C(=O)O[C@H]2[C@H]1CC/C(COC(=O)NCc1cc3ccccc3[nH]1)=C\CC[C@@]1(C)O[C@@H]21 | 88.3% (inactive)
61 | CCOC(=O)N1CCN(CCCCOc2ccc(C(C)(C)CC)cc2)CC1 | 113% (inactive)
62 | OCC(CO)(CCl)CCl | 112% (inactive)
63 | COc1ccc(-c2cc(/C=C/C(=O)c3ccc(N)cc3)[nH]n2)cc1 | 12.4% (inactive)
64 | CC(C)(C)c1nc(-c2ccc(O)c(O)c2)cs1 | 93.2% (inactive)
65 | Brc1ccc(Cn2nnnc2-c2ccn(-c3ccccc3)n2)cc1 | 76.8% (inactive)
66 | COC(=O)C(Cc1ccccc1)n1cc(COc2nc(Cl)nc(Nc3ccc(Cl)cc3)n2)nn1 (stereo unspecified) | 95.3% (inactive)
67 | COc1cccc(-c2nn(-c3ccccc3)cc2-c2ccnc(NCCNS(=O)(=O)c3ccccc3)c2)c1 | 62.8% (inactive)
68 | Nc1c(C(=O)Nc2cccc3ccccc23)sc2nc3c(cc12)CCCC3 | 51.7% (inactive)
69 | Cn1cc(-c2csc(-c3cn(CCN)c4ccc(F)cc34)n2)c2cccnc21 | 73% (inactive)
70 | COc1ccc(NC(=S)N/N=C/c2ccccc2SSCCC(=O)OC[C@H]2O[C@H](O)[C@H](O)[C@@H](O)[C@@H]2O)cc1 | 52.5% (inactive)
71 | c1ccc(-c2nc(Nc3ccc(-c4nc5ccccc5[nH]4)cc3)nc(N3CCOCC3)n2)cc1 | -0.466% (active)
72 | COc1cnc2c(c1)C(=O)c1c-2n(CCCNC2=NCCS2)c(=O)c2cc([N+](=O)[O-])ccc12 | -19.6% (active)
73 | OCCNc1nc(Nc2ccc(Cl)c(Cl)c2)nc2ccccc12 | 71% (inactive)
74 | Oc1ccc(CCC2CCCC(CCc3ccc(OCCF)cc3)N2)cc1 (stereo unspecified) | 106% (inactive)
75 | Cc1ccsc1-c1ccc2c(c1)COC2(CCCN(C)C)c1ccc(F)cc1 (stereo unspecified) | 68.5% (inactive)
76 | COc1ccc(NC(=O)c2ccoc2COc2ccccc2)cc1 | 101% (inactive)
